Screening results as filed in PubChem BioAssay.
Only some compounds are listed: those with a hit (about 19% of all), similar ones and a draw of the others.
DT40 TDP1 CPT: DT40-hTDP1 cell growth loss with CPT; chicken DT40 Tdp1-/-;hTDP1 cells + 20 nM CPT, ATP luminescence, 48 h; Potency, µM (doses to about 46.2 µM), for inactives: top-dose activity change, negative = growth inhibition, usual class: inhibitors; 12% of 420,000 active; AID 686979; also: potency is read from the fitted curve at half-maximal effect; % is scaled to controls: 0 for no effect and ±100 for the full control effect; nearly all actives have a fitted effect of over 55% in size
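Cell growth measured by CellTiter-Glo luminescence after a minimum 48 h, 37 C compound exposure with 20 nM CPT in Tdp1-knockout DT40 cells stably expressing hTDP1, seeded 400/well; qHTS titration format.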
HepG2 tox: HepG2 cytotoxicity, counter-screen for TGF-b inhibitors; 0.76% of 410,000 active; HepG2 CAGA-GFP viability, ATP luminescence, 18 h; Potency, µM (highest dose often 46.1 µM), for the others: at the top dose activity change, negative = cytotoxicity, hits mostly cytotoxic; also: potency is read from the fitted curve at half-maximal effect
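HepG2 CAGA-GFP cells (1000/well, DMEM with 1% FBS) received compound, then TGF-beta at 500 pg/mL final, and were incubated 18 hours at 37 degrees C. Viability was read by CellTiter-Glo luminescence. Media-only wells were set as complete cell-killing and DMSO as no toxicity.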
TGFb SMAD3 inh: blocks TGF-b signaling; HepG2 CAGA-GFP TGF-b/SMAD3 reporter, GFP fluorescence, 18 h; TGF-beta stimulated, 500 pg/mL final; Potency, µM (series often up to 46.1 µM), for inactives: at the highest dose activity, negative = inhibition, actives largely listed as inhibitors; 1.2% of 410,000 active; also: potency is read from the fitted curve at half-maximal effect; % is scaled to controls: 0 for no effect and ±100 for the full control effect; nearly all actives have a fitted effect of over 65% in size
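HEPG2 CAGA-GFP reporter cells (1000/well, DMEM with 1% FBS) received compounds, then recombinant TGF-beta at 500 pg/mL final for 18 hours at 37 degrees C. Per-cell GFP summed per well was normalised to unstimulated and stimulated DMSO controls before curve fitting.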
TDP1 cell noCPT: qHTS for Inhibitors of human tyrosyl-DNA phosphodiesterase 1 (TDP1): qHTS in cells in absence of CPT. DT40 Tdp1-/- hTDP1 cells, no CPT, ATP luminescence, 48 h. Potency, µM (top dose mostly 46.2 µM), without a hit: at the highest dose activity change, negative = growth inhibition, usual class: inhibitors. 15% of 420,000 active; also: potency is read from the fitted curve at half-maximal effect; % is scaled to controls: 0 for no effect and ±100 for the full control effect; nearly all actives have a fitted effect of over 55% in size
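Cells were dispensed at 400 per well, compounds added by pin tool, plates incubated ≥48 hr at 37 °C, then CellTiter-Glo added for 30 min at room temperature before luminescence reading. Line: DT40 Tdp1-/- complemented with hTDP1; camptothecin omitted.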
ASM inhibitor: blocks human secretory acid sphingomyelinase | P17405 | placental ASM, HMU-PC fluorogenic substrate, 60 min | Potency, µM (doses to about 57.5 µM), without a hit: at the top dose activity change, negative = inhibition, usual class: inhibitors | 0.006% of 340,000 active; also: potency is read from the fitted curve at half-maximal effect
Target sequence (P17405 47-631 limits assumed): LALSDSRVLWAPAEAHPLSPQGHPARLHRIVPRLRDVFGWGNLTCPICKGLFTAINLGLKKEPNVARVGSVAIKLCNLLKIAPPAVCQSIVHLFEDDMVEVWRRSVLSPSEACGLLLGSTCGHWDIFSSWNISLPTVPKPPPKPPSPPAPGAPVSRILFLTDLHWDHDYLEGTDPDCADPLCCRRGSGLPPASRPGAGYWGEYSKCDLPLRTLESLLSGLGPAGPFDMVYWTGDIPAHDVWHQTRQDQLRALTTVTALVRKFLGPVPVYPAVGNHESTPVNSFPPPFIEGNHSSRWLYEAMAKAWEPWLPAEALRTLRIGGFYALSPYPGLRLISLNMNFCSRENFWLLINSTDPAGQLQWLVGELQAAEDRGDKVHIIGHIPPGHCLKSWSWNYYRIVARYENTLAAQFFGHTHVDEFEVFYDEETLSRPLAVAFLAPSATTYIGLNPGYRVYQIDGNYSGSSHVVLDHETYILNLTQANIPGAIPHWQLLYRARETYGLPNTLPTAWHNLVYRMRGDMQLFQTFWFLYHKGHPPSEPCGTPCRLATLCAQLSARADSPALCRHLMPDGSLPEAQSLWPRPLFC
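qHTS format. ASM enzyme prepared from human placenta hydrolyses the fluorogenic substrate HMU-PC0 (9 uM final) over 60 min at 37 °C after a 10 min compound preincubation.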
IL1B secr inh: inflammasome signaling inhibition, IL-1 beta readout; THP-1 LPS/ATP IL-1B secretion, AlphaLISA, 16 h; active compounds read low; activity change, % at 57.5 µM; 4.7% of 360,000 active; AID 743279; in the data active = activity change below about -50%; inconclusive = mostly about -30% to -49%; also: % is scaled to controls: 0 for no effect and ±100 for the full control effect
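THP-1 cells pretreated 1 hr with compounds (up to 57.5 uM final), then stimulated with LPS (250 ng/mL final) plus ATP (1.25 mM final); secreted IL-1B measured by AlphaLISA after 16 hr, decreased signal indicating inhibition.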
* marks the source's active call; other numbers are inactive results; i = inactive; ? = inconclusive; nt = not tested or not shown; [ ] = another dose, or the depositor's remark. Unless noted, calls follow the shape of the dose curve; as a rule, active = well fitted curve in the direction sought with a large enough effect; inconclusive = small, poorly fitted or top-dose-only effect, or another doubt; inactive = no such curve, though single readings can be large; an effect the other way counts as inactive or inconclusive.

SMILES	DT40 TDP1 CPT	HepG2 tox	TGFb SMAD3 inh	TDP1 cell noCPT	ASM inhibitor	IL1B secr inh
CCc1ccc(NC(=O)CC2C(=O)N(c3ccc(OC)cc3)C(=O)N2Cc2cccs2)cc1 (stereo not given)	?	-9%	-8%	?	nt	nt
CC(C(=O)NCCS(=O)(=O)c1ccc(Br)cc1)S(=O)(=O)c1ccc(Cl)cc1 (stereo not given)	-2%	-29%	0%	?	1%	-50*
CC(=O)c1ccc(N2CCN(C(=O)CCCn3c(=O)[nH]c4ccc(Br)cc4c3=O)CC2)cc1	15µM*	-59%	?	13µM*	-12%	-30
COc1ccccc1-c1noc(-c2ccc(N3CCN(C)CC3)c([N+](=O)[O-])c2)n1	?	-1%	?	?	nt	nt
C=CCn1c(=O)c2ccc(C(=O)NCc3ccccc3)cc2n(Cc2ccccc2Cl)c1=O	8.2µM*	-1%	0%	7.3µM*	0%	11
Cc1ccc2c(c1)N(C(=O)CCC(=O)NCc1ccccn1)CC(C)O2 (stereo not given)	0%	-2%	-19%	3%	3%	4
O=C(CSCc1ccccc1)N1CCN(c2ccc(F)cc2)CC1	13µM*	1%	-26%	?	-2%	?
Cc1ccc(S(=O)(=O)N2CCN(C(=O)c3ccc4ccccc4n3)CC2)c(C)c1	-29%	-2%	0%	?	-2%	-2
O=C1CC[C@@H](C(=O)NCC2Cc3cc(Cl)cc(-c4ccc5[nH]ccc5c4)c3O2)N1 (stereo not given in full)	-4%[9.04 µM]	nt	nt	-25%	nt	nt
CCCCCCCCOC(=O)CCc1c(C)[nH]c(=S)[nH]c1=O	?	-21%	-2%	-13%	-7%	-11
Cc1ccc(NC(=O)COc2ccc(/C=N/NC(=O)CSCc3ccccc3)cc2)cc1	?	-27%	-1%	?	0%	33
O=C(NCC(c1ccco1)N1CCc2ccccc21)c1cccc([N+](=O)[O-])c1 (stereo not given)	16µM*	-8%	-34%	21µM*	-2%	-4
COc1ccc(-c2n[nH]c3c2C(c2ccc(OC)c(OC)c2)N(c2ccccc2)C3=O)cc1 (stereo not given)	?	-1%	3%	?	?	-24
CCCCN(C)CC(O)Cn1cc(/C=C/C(=O)c2cccs2)c2ccccc21 (stereo not given)	18µM*	-105%	?	?	133%	-56*
Cc1cccc(-c2cc3nc(-c4ccccc4)cc(=O)n3[nH]2)c1	23µM*	4%	0%	23µM*	76%	1
Cc1cc(C)c(NC(=O)c2ccc(CN3CCc4ccccc4C3)cc2)c(C)c1	16µM*	0%	?	12µM*	3%	-17
O=C(Cc1ccccc1)N/N=C/c1cc2c(cc1Cl)OCO2	?	0%	?	29µM*	3%	6
Cc1ccc2nc(SCC(=O)Nc3nonc3C)[nH]c2c1	-1%	-9%	-27%	-15%	-22%	-7
CC1CCN(S(=O)(=O)c2ccc(C(=O)Nc3nnc(-c4ccco4)o3)cc2)CC1	15µM*	-11%	-20%	18µM*	1%	i
Brc1cccc(-c2n[nH]c(-c3ccccc3)n2)c1	?	-35%	?	23µM*	-2%	?
C/C(=N\NC(=O)CCc1ccccc1)C1C(=O)c2ccccc2C1=O	1.6µM*	-72%	?	2.6µM*	-2%	40
CCOc1ccc(OCCC(=O)OCC(=O)N2CCN(S(=O)(=O)c3ccc(C)cc3C)CC2)cc1	?	-22%	8%	-20%	-6%	-9
O=S(=O)(/N=C/c1ccccc1O)c1cccs1	-20%	-20%	-6%	-9%	-1%	19
CCN1CCN(S(=O)(=O)c2ccc(Cl)c(C(=O)N(C)Cc3ccccc3)c2)CC1	?	-11%	-8%	-25%	0%	-20
CCCCCC(=O)NC(=S)NC1C2CC3CC(C2)CC1C3 (stereo not given)	?	22%	?	?	0%	77
SMILES	DT40 TDP1 CPT	HepG2 tox	TGFb SMAD3 inh	TDP1 cell noCPT	ASM inhibitor	IL1B secr inh
O=c1[nH]c(Nc2ccccc2)cc2ccccc12	-25%	-10%	17%	?	294%	-7
CC(N)c1csc(NC(=O)Nc2cccc(C(F)(F)F)c2)n1 (stereo not given)	?	20µM*	?	?	nt	-102*
COCCCNC(=O)CCCN1C(=O)CCn2nc(-c3cccn3C)cc21	-13%	-3%	14%	22%	nt	nt
CC1CCN(C(=O)c2[nH]cnc2C(=O)Nc2ccccc2F)CC1	-10%	1%	0%	-13%	nt	?
OCc1cn(-c2ccccc2)nc1-c1cc2ccccc2o1	?	-24%	?	-3%	-3%	-16
CCOC(=O)c1cc(-c2ccc(OC)cc2)n(CCC(=O)NCCc2ccccc2)c1C	21µM*	-11%	?	18µM*	nt	nt
COc1ccc(Oc2ncnc3c2oc2ccccc23)cc1	?	5%	27%	?	nt	nt
CCOC(=O)c1c(S(=O)(=O)N2CCCC(C(=O)N3CCN(c4cc(C)ccc4C)CC3)C2)c(C)n(C)c1C (stereo not given)	8.2µM*	-9%	?	9.2µM*	nt	nt
COC(=O)[C@H](C)N(Cc1ccc(Cl)c(Cl)c1)S(=O)(=O)CCNC1CCCC1	?	-28%	-20%	21µM*	-2%	?
O=C(Nc1ccccc1C(F)(F)F)c1cc(-c2ccc3c(c2)OCCO3)on1	?	-1%	1%	?	nt	nt
Cc1ccc(S(=O)(=O)N2CCN(C)CC2)c(C)c1N(C)S(=O)(=O)c1ccc(Cl)cc1	?	-6%	24%	23µM*	0%	-13
CCOc1ccc(CNC(=S)N/N=C\c2ccc([N+](=O)[O-])cc2)cc1	16µM*	-69%	?	8.2µM*	?	-2
